The results in this text go back to PMC7862700, “An all-to-all approach to the identification of sequence-specific readers for epigenetic DNA modifications on cytosine”.

Experiment in all cases: DAPPL (digital affinity profiling via proximity ligation, sequencing); 10 mM Tris-HCl pH 7.5, 50 mM NaCl, 1 mM DTT, 4% glycerol, room temperature, 30 min; GST-TFs on glutathione beads, 16-mer random dsDNA library, 0.1% formaldehyde crosslink after washing; high values mean tight binding
Holding throughout (details): protein: recombinant; tags: N-terminal GST; dsDNA, one strand shown

For one test, the target named is T1, ERF (Homo sapiens, UniProt P50548 1-548).
T1 sequence: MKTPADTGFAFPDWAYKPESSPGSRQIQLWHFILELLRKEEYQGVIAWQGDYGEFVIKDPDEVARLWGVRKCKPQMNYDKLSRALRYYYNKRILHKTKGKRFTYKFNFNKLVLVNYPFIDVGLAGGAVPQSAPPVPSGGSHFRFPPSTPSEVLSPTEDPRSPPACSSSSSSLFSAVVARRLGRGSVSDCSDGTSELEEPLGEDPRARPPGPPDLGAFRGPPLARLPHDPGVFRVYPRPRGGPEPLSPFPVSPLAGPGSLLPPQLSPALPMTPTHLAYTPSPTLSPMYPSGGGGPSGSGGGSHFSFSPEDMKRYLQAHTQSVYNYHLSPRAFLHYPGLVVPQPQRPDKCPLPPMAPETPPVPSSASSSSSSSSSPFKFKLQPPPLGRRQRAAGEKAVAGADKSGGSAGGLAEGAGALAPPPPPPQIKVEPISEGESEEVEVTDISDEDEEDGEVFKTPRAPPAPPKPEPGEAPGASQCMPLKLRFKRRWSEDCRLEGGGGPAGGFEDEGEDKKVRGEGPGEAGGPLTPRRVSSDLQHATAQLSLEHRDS
In short, it runs like this: (§1)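 Pools were built from human transcription factors expressed in yeast as GST fusions, captured on glutathione beads and DNA-barcoded, along with a tag-only sample. Incubation with 200 nmole of a 16-mer random double-stranded DNA library lasted 30 min at room temperature in Tris/NaCl/DTT/glycerol buffer, and was followed by washing, 0.1% formaldehyde crosslinking, proximity ligation, PCR amplification and Illumina NextSeq500 sequencing. Binding signal is the quotient of each hexamer's read frequency for a factor and its frequency for the tag-only sample.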

The next test has as its target T2, ETV3L (Homo sapiens, UniProt Q6ZN32 1-361).
T2 sequence: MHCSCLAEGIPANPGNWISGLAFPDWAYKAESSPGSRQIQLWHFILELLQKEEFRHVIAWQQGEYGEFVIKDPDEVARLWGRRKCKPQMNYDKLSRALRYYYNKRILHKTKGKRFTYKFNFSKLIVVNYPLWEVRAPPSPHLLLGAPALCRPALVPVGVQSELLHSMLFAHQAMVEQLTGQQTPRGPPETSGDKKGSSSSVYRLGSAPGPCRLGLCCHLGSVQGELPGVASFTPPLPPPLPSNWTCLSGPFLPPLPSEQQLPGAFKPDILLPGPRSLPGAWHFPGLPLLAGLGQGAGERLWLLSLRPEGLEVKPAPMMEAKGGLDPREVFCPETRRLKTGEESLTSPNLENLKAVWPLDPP
An outline of the steps:
as §1

A further test concerns the target T3, ETS2 (Homo sapiens, UniProt P15036 1-469).
T3 sequence: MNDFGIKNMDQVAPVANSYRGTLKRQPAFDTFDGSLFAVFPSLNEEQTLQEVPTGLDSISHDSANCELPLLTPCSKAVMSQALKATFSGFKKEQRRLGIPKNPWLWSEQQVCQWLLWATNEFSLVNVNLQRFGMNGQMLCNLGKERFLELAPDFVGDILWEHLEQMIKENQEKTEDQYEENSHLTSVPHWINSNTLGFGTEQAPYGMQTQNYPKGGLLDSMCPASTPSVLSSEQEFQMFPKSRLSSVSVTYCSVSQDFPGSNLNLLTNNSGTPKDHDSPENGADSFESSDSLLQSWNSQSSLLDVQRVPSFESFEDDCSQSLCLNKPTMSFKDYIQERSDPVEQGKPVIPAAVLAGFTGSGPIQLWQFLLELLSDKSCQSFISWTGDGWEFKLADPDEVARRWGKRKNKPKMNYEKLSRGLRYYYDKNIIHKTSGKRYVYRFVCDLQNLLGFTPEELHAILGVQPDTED
In short, it runs like this:
as §1

The next test has as its target T4, SPDEF (Homo sapiens, UniProt O95238 1-335).
T4 sequence: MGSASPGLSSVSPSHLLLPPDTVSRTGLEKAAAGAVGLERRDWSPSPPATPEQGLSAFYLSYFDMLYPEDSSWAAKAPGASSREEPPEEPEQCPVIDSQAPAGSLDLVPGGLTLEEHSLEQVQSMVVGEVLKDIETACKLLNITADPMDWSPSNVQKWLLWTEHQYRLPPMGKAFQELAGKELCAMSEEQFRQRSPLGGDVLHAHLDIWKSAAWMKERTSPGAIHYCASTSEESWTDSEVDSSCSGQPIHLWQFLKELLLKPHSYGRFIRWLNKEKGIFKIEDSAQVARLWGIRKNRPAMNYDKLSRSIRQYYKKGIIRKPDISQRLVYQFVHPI
In short, it runs like this:
as §1

The next test deals with T5, ETV7 (Homo sapiens, UniProt Q9Y603 1-341).
T5 sequence: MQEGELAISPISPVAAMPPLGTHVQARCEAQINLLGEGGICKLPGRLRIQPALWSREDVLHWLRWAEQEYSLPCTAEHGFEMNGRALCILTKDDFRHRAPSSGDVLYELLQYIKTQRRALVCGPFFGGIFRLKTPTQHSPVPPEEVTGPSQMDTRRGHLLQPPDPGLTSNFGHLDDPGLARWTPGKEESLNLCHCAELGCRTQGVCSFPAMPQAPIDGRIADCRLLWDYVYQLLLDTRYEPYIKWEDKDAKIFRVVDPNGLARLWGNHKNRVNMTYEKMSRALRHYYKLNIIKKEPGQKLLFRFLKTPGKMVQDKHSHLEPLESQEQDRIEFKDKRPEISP
In short, it runs like this: as §1

Another test concerns the target T6, ELF5 (Homo sapiens, UniProt Q9UKW6-2 1-255).
T6 sequence: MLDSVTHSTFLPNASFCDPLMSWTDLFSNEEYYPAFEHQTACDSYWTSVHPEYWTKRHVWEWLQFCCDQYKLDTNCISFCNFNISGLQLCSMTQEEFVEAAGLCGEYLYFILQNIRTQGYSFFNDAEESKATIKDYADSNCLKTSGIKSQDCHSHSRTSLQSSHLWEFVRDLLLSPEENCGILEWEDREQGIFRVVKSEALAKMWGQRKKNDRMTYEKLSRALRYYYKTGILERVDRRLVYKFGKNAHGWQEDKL
In short, it runs like this: as §1

In the next test the target is T7, ETV3 (Homo sapiens, UniProt P41162-2 1-143).
T7 sequence: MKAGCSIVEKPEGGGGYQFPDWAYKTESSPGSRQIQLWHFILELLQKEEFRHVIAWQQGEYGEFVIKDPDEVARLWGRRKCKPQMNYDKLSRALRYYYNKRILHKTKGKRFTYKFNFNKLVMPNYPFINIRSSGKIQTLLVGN
In short, it runs like this:
as §1

In another test the target is ETV6 (Homo sapiens, UniProt P41212 1-452). In short, it runs like this:
as §1

Chain of ETV6 (P41212 whole entry): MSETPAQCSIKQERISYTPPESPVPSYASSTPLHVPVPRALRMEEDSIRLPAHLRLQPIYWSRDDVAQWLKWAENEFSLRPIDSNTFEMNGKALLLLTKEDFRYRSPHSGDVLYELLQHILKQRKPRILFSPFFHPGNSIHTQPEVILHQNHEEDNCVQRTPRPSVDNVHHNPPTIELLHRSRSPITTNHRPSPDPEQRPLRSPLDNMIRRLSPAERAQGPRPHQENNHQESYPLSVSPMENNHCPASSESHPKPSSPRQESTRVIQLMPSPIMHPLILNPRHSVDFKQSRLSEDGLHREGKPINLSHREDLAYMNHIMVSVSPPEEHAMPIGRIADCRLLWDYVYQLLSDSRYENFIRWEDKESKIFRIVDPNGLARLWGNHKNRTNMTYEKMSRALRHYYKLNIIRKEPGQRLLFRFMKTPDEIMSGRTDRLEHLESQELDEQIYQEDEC

As for CCTATG, the binding signal in the test with ERF was 1.11 fold enrichment (6-mer frequency, TF over GST control); with ETV3L, 1.21 fold enrichment (6-mer frequency, TF over GST control); with ETS2, 1.19 fold enrichment (6-mer frequency, TF over GST control); with SPDEF, 1.25 fold enrichment (6-mer frequency, TF over GST control); with ETV7, 1.27 fold enrichment (6-mer frequency, TF over GST control); in the test with ELF5, 1.16 fold enrichment (6-mer frequency, TF over GST control). The binding signal with ETV3 is 1.29 fold enrichment (6-mer frequency, TF over GST control); with ETV6, 1.17 fold enrichment (6-mer frequency, TF over GST control).
As to AAGGAT, the binding signal with ERF was 1.12 fold enrichment (6-mer frequency, TF over GST control); with ETV3L it was 1.21 fold enrichment (6-mer frequency, TF over GST control); with ETS2, 1.14 fold enrichment (6-mer frequency, TF over GST control); with SPDEF, 1.37 fold enrichment (6-mer frequency, TF over GST control); in the test with ETV7, 1.05 fold enrichment (6-mer frequency, TF over GST control); in the test with ELF5, 1.43 fold enrichment (6-mer frequency, TF over GST control). The binding signal is 1.24 fold enrichment (6-mer frequency, TF over GST control) with ETV3 and 1.21 fold enrichment (6-mer frequency, TF over GST control) in the test with ETV6.
Take ACTAAA: the binding signal in the test with ERF was 1.27 fold enrichment (6-mer frequency, TF over GST control); with ETV3L it was 1.32 fold enrichment (6-mer frequency, TF over GST control); with ETS2, 1.3 fold enrichment (6-mer frequency, TF over GST control); with SPDEF, 1.25 fold enrichment (6-mer frequency, TF over GST control); with ETV7 it was 1.24 fold enrichment (6-mer frequency, TF over GST control); with ELF5, 1.28 fold enrichment (6-mer frequency, TF over GST control). Also, the binding signal is 1.21 fold enrichment (6-mer frequency, TF over GST control) in the test with ETV3 and 1.28 fold enrichment (6-mer frequency, TF over GST control) with ETV6.
For TAGTGG, the binding signal with ERF was 1.18 fold enrichment (6-mer frequency, TF over GST control); with ETV3L it was 1.15 fold enrichment (6-mer frequency, TF over GST control); with ETS2 it was 1.28 fold enrichment (6-mer frequency, TF over GST control); with SPDEF, 1.1 fold enrichment (6-mer frequency, TF over GST control); in the test with ETV7, 1.17 fold enrichment (6-mer frequency, TF over GST control); with ELF5 it was 1.12 fold enrichment (6-mer frequency, TF over GST control). For the same sequence, the binding signal with ETV3 was 1.1 fold enrichment (6-mer frequency, TF over GST control); in the test with ETV6, 1.16 fold enrichment (6-mer frequency, TF over GST control).
For TGAACA, the binding signal was 1.27 fold enrichment (6-mer frequency, TF over GST control) with ERF; 1.31 fold enrichment (6-mer frequency, TF over GST control) in the test with ETV3L; 1.18 fold enrichment (6-mer frequency, TF over GST control) with ETS2; 1.22 fold enrichment (6-mer frequency, TF over GST control) with SPDEF; 1.21 fold enrichment (6-mer frequency, TF over GST control) in the test with ETV7; 1.26 fold enrichment (6-mer frequency, TF over GST control) with ELF5. Moreover, the binding signal was 1.25 fold enrichment (6-mer frequency, TF over GST control) with ETV3 and 1.21 fold enrichment (6-mer frequency, TF over GST control) with ETV6.
In the case of CTAGGT, the binding signal with ERF is 1.03 fold enrichment (6-mer frequency, TF over GST control); with ETV3L it was 1.16 fold enrichment (6-mer frequency, TF over GST control); in the test with ETS2, 1.11 fold enrichment (6-mer frequency, TF over GST control); in the test with SPDEF, 1.17 fold enrichment (6-mer frequency, TF over GST control); with ETV7, 1.1 fold enrichment (6-mer frequency, TF over GST control); with ELF5 it was 1.01 fold enrichment (6-mer frequency, TF over GST control). For the same sequence, the binding signal with ETV3 is 1.14 fold enrichment (6-mer frequency, TF over GST control); in the test with ETV6, 1.11 fold enrichment (6-mer frequency, TF over GST control).
Consider GGCTCA, for which the binding signal was 1.3 fold enrichment (6-mer frequency, TF over GST control) in the test with ERF; 1.33 fold enrichment (6-mer frequency, TF over GST control) with ETV3L; 1.19 fold enrichment (6-mer frequency, TF over GST control) with ETS2; 1.15 fold enrichment (6-mer frequency, TF over GST control) with SPDEF; 1.15 fold enrichment (6-mer frequency, TF over GST control) with ETV7; 1.14 fold enrichment (6-mer frequency, TF over GST control) in the test with ELF5. Also, the binding signal in the test with ETV3 was 1.23 fold enrichment (6-mer frequency, TF over GST control); with ETV6 it was 1.26 fold enrichment (6-mer frequency, TF over GST control).
